# Values without a mark were called inactive. The source made the active and inactive calls.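 Rule for the calls, unless noted: active = mean inhibition above 46.68%, the untreated control wells mean plus 3 SD; inactive = the rest.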
# Legend:
# [1] = biological target: Nuclear receptor coactivator 3 (Homo sapiens) (UniProt Q9Y6Q9); assay: SRC3 coactivator transcriptional activity inhibitors, confirmation, cell-based, luminescence, quadruplicate (AID 588792;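 active = mean inhibition over 43.08%, the solvent-only control mean plus 3 SD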;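 note: 0% = DMSO treated cells and 100% = gossypol at 36 µM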); settings: HEK293 GAL4-SRC3 luciferase reporter, at 3.6 µM, hits give high values
# [2] = tested on: transactivating tegument protein VP16 (Human herpesvirus 1), Gal4-VP16 luciferase reporter; assay: VP16 transactivation inhibitors, counter-screen for SRC3 inhibitor project, cell-based, luminescence, high throughput (AID 588794; in the data active = inhibition above about 30%); settings: mammalian cells, VP16-driven luciferase reporter luminescence; at 3.6 µM; hits give high values
# [3] = biological target: Nuclear receptor coactivator 1 (Homo sapiens) (UniProt Q15788); assay: SRC1 coactivator transcriptional activity inhibitors, confirmation, cell-based, luminescence, quadruplicate (AID 588820); settings: HEK293 GAL4-SRC1 luciferase reporter, at 3.6 µM, hits give high values;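 note: 0% = DMSO wells and 100% = gossypol 36 µM treated wells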
# [4] = VP16 transactivation inhibitors, counter-screen for SRC1 inhibitor project, cell-based, luminescence, high throughput (AID 588824; in the data active = inhibition above about 25%); settings: cell-based VP16 transactivation luciferase luminescence; at 3.6 µM; hits give high values
# [5] = StAR promoter reporter inhibitors, counter-screen for LRH-1 inverse agonist project, cell-based, luminescence, high throughput (AID 651611; in the data active = inhibition above about 28%); settings: StAR promoter luciferase reporter counterscreen, at 3.6 µM, hits give high values
# [6] = biological target: Nuclear receptor subfamily 5 group A member 2 (Homo sapiens) (UniProt O00482); assay: LRH-1 (NR5A2) inverse agonists, retest, confirmation, cell-based, luminescence (AID 651613; in the data active = inhibition above about 42%;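 note: HEK293T cells co-transfected with LRH-1 and StAR promoter luciferase reporter; 0% = vehicle wells and 100% = parental cells lacking receptor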); settings: cell-based LRH-1 luciferase reporter, inverse agonism; at 3.6 µM; hits give high values
# [7] = biological target: Steroidogenic factor 1 (Homo sapiens) (UniProt Q13285); assay: SF1 (NR5A1) inverse agonists, counter-screen for LRH-1 inverse agonist project, cell-based, luminescence, high throughput (AID 651614; in the data active = inhibition above about 44%;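 note: cells cotransfected with StAR promoter reporter and SF1 expression vector; 0% = vehicle on cells with receptor and 100% = vehicle on cells lacking receptor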); settings: cell-based SF1 luciferase reporter, at 3.6 µM, hits give high values
# [8] = VP16 transactivation reporter inhibitors, counter-screen for LRH-1 inverse agonist project, cell-based, luminescence, high throughput (AID 651615; in the data active = inhibition above about 33%); settings: Gal4-VP16 luciferase reporter cells, at 3.6 µM, hits give high values
# Sequence of Nuclear receptor coactivator 1 (Homo sapiens) (Q15788 whole entry, looked up, the tested form may be a part): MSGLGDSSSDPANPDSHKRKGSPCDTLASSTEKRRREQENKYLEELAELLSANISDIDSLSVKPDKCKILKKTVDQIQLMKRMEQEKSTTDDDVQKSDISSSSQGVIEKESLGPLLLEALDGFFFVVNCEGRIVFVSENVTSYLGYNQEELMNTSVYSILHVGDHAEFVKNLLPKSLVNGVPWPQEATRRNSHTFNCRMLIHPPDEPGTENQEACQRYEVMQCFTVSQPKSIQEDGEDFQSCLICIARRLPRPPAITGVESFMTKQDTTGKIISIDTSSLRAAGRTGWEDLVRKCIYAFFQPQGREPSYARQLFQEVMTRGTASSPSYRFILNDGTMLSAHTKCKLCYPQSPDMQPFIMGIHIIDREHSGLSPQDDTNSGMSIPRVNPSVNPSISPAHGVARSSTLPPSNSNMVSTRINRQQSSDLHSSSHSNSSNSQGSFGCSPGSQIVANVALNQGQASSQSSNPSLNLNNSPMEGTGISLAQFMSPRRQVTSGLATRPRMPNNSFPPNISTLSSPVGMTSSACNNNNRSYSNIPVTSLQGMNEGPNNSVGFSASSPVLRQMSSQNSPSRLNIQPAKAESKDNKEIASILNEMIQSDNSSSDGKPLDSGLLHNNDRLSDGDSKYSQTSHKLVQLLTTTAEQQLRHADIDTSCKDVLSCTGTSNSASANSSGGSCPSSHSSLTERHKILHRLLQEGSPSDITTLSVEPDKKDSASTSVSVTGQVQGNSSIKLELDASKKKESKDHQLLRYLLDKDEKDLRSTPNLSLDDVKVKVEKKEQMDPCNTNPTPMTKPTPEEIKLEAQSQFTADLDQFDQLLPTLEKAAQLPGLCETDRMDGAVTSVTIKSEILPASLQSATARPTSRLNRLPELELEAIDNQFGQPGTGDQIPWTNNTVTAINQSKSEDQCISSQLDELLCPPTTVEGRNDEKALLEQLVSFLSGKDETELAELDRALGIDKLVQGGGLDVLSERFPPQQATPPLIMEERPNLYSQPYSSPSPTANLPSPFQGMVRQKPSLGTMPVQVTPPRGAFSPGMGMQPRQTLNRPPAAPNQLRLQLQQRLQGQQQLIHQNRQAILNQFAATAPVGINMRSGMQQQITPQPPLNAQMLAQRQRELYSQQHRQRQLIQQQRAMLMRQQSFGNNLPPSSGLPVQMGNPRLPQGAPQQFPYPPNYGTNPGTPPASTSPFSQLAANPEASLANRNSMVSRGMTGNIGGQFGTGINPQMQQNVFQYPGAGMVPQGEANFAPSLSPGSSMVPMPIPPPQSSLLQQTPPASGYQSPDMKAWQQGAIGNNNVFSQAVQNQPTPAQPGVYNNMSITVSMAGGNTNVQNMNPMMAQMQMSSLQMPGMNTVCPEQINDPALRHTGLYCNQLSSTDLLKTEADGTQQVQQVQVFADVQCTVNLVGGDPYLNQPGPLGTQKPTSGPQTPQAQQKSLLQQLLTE
# Sequence of Nuclear receptor coactivator 3 (Homo sapiens) (Q9Y6Q9 whole entry, looked up, the tested form may be a part): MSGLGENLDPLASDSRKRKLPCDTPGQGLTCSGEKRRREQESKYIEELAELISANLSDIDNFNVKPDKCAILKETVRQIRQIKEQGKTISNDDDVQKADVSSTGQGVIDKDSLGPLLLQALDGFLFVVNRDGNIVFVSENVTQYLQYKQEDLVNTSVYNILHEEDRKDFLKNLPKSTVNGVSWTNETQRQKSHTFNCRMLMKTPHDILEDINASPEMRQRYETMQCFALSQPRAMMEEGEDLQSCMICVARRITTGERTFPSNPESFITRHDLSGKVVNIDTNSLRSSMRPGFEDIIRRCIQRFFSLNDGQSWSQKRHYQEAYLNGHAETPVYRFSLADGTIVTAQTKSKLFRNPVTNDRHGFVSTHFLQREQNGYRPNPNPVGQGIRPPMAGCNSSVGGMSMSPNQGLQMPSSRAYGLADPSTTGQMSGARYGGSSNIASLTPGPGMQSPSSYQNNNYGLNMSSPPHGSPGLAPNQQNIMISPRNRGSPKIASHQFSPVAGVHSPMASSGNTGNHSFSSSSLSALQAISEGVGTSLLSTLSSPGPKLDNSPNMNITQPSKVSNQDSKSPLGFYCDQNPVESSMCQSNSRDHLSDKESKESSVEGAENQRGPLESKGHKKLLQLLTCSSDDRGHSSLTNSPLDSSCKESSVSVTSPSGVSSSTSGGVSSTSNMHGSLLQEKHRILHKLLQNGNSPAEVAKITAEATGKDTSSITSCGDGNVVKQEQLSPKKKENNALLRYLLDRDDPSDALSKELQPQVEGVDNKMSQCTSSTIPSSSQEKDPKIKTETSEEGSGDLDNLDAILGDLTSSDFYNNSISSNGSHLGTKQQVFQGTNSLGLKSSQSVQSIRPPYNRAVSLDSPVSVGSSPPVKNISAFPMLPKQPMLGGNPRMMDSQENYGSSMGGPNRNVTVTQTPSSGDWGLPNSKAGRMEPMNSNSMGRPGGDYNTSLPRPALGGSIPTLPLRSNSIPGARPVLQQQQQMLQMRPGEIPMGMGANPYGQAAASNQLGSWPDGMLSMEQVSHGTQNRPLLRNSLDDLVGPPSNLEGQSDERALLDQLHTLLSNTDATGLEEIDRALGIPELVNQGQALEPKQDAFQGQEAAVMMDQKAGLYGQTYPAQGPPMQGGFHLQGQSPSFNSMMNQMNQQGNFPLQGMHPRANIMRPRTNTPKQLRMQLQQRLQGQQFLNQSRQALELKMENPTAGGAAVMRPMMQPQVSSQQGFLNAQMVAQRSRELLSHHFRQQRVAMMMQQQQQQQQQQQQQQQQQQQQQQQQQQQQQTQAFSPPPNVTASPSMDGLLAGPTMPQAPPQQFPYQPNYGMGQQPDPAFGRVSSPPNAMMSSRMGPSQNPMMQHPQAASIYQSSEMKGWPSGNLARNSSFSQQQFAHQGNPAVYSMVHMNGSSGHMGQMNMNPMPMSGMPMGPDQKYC
# Sequence of Nuclear receptor subfamily 5 group A member 2 (Homo sapiens) (O00482 whole entry, looked up): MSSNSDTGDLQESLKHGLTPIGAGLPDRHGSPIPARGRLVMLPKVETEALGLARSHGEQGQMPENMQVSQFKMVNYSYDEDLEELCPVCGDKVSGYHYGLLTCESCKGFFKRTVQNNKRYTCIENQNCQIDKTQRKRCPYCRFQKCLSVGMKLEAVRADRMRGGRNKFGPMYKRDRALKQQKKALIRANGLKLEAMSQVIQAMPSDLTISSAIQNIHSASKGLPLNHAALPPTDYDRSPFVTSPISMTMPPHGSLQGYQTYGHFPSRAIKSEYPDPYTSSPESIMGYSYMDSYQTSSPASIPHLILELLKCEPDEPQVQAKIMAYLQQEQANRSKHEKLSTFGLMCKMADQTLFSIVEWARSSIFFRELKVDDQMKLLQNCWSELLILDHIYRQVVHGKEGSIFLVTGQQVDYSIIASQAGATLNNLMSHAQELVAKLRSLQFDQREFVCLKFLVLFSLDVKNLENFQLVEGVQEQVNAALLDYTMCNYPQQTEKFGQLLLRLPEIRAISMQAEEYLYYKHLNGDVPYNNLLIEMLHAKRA
# Sequence of Steroidogenic factor 1 (Homo sapiens) (Q13285 whole entry, looked up, the tested form may be a part): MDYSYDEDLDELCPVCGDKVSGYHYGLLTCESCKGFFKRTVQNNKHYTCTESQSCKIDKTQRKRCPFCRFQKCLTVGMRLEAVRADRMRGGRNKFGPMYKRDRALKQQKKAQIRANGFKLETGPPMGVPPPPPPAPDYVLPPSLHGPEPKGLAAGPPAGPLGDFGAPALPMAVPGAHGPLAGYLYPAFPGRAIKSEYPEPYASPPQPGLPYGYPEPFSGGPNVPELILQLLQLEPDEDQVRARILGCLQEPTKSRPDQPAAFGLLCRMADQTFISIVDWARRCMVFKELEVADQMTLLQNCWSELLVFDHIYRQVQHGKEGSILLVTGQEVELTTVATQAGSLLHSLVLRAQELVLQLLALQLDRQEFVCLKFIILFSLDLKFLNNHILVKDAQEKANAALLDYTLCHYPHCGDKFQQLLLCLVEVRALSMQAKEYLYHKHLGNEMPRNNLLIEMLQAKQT
Compound,inhibition [1],inhibition [2],inhibition [3],inhibition [4],inhibition [5],inhibition [6],inhibition [7],inhibition [8]
CCC(C)(C)c1ccc(OCCCC[n+]2cccc(C)c2C)c(C(C)(C)CC)c1,56.1% (active),72.2% (active),43.5%,71% (active),58% (active),88.1% (active),85.2% (active),80.9% (active)
CCCCCC[n+]1ccccc1/C=C/c1ccc(N(C)C)cc1,89.5% (active),88.2% (active),64% (active),86.2% (active),81.5% (active),110% (active),94.8% (active),94.7% (active)
COc1ccccc1-[n+]1c(C)cc(/C=C2\Sc3ccccc3N2C)cc1C,81.9% (active),85.2% (active),8.54%,79.1% (active),38.9% (active),104% (active),83.3% (active),91% (active)
CCCCCc1ccc(OCCC[n+]2ccccc2)c(CCCCC)c1,45.8% (active),60.7% (active),31.3%,65.9% (active),37.7% (active),83.3% (active),68.1% (active),82.3% (active)
Nc1nc(N)c2c(ccc3c2ccn3Cc2cccc([N+](=O)[O-])c2)n1,76.1% (active),42.6% (active),71.1% (active),40.8% (active),72.6% (active),65.6% (active),67.4% (active),43.3% (active)
O=C(Nc1ccc([N+](=O)[O-])cc1)c1ccc(Cn2cc([N+](=O)[O-])cn2)cc1,43.1% (active),58.7% (active),29.1%,56.1% (active),52.3% (active),77.3% (active),72.8% (active),74.4% (active)
